Results from the supplement of paper PMC10338343.
± gives the standard deviation.

Experiments:
[1] = tested on: MILI (PIWIL2) piRISC loaded with L1MC piRNA (26 nt); test: pre-steady-state target cleavage rate (min^-1); guide: L1MC piRNA 5'p-UAACUAAAUACUAUGCAAGCUGUAGG; higher = faster piRNA-guided slicing of the target;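 further: 1 nM active piRISC with 0.1 nM target library at 33 °C single turnover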
Outline: (§1)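 A burst-and-steady-state fit was used to obtain the pre-steady-state cleavage rate. The input data were sequencing reads of uncleaved targets, normalised to depth and to weakly complementary targets, from a […] transcribed, DNA-blocked target RNA library mixed with 1 nM active affinity-purified piRISC holding one synthetic guide, with or without 500 nM GTSF1 partner protein, in HEPES–potassium acetate buffer at 33 °C for 0–8 or 0–960 min. Three trials were pooled and k3 was capped at 0.0001 min^-1.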

[2] = tested on: EfPiwi piRISC loaded with L1MC piRNA (26 nt); test: pre-steady-state target cleavage rate (min^-1); auxiliary factor: 500 nM Ephydatia muelleri Gtsf1; guide: L1MC piRNA 5'p-UAACUAAAUACUAUGCAAGCUGUAGG; MIWI and MILI are mouse PIWI proteins and EfPiwi is from a freshwater sponge; tags in brackets are library labels; higher = faster piRNA-guided slicing of the target
Outline: as §1

[3] = auxiliary factor: 500 nM mouse GTSF1
[4] = auxiliary factor: none (no GTSF1)

Row | Sequence | pre-steady-state target cleavage rate [1, 3] | pre-steady-state target cleavage rate [1, 4] | pre-steady-state target cleavage rate [2]
1 | UCCUCCUACAGCUUGCAUAGUAUUUUGUUA | 0.177 ± 0.023 | 0.0036 ± 0.0022 | 0.00791 ± 0.0033
2 | UCCUGCUACAGCAAGCAUAGUAUUUAGUUA | 0.325 ± 0.022 | 0.00524 ± 0.0031 | 0.0176 ± 0.0059
3 | UCCUCCUACAGCUUUGCAUAGUAUUUAGUUA | 0.291 ± 0.017 | 0.00758 ± 0.0021 | 0.123 ± 0.036
4 | UCCUGCUACAGCUUGCAAAGUAUUUAGUUA | 0.13 ± 0.012 | 0.00686 ± 0.0019 | 0.00608 ± 0.0019
5 | UCCUGCUUCAGCUUGCAUAGUAUUUAGAUA | 0.165 ± 0.025 | 0.00373 ± 0.002 | 0.00521 ± 0.0024
6 | UCCUGGAACAGCUUGCAUAGAAUUUAGUUA | 0.0554 ± 0.01 | 0.00299 ± 0.0027 | 0.0051 ± 0.0017
7 | UCCUGGAACAGGUAGCAUAGUAUUUAGUUA | 0.209 ± 0.016 | 0.00531 ± 0.0016 | 0.00892 ± 0.0028
8 | UCCUGCUACAGCUUCAUAGUAUUUAGUUA | 0.231 ± 0.019 | 0.00508 ± 0.0025 | 0.00994 ± 0.0031
9 | UCCUCCUACAGCUAGCAUACUAUUUAGUUA | 0.0706 ± 0.011 | 0.0031 ± 0.0022 | 0.00634 ± 0.002
10 | UCCUGCUACAGUCUUGCAUAGUAUUUAGUUA | 0.222 ± 0.021 | 0.00875 ± 0.0023 | 0.00684 ± 0.0025
11 | UCCUGGAUGAGAUUGCAUAGUAUUUAGUUA | 0.153 ± 0.014 | 0.011 ± 0.0024 | 0.00463 ± 0.0025
12 | UCCUGGAACAGGUUGCAUAGUAUUAAGUUA | 0.213 ± 0.023 | 0.00415 ± 0.0022 | 0.00329 ± 0.0021
13 | UCCUGGUACAGCUUGCAAUAGUAUUUAGUUA | 0.0322 ± 0.0093 | 0.00408 ± 0.0024 | 0.00587 ± 0.0028
14 | UCCUCCUAGAGCUUGCAUAGUAUAUAGUUA | 0.249 ± 0.029 | 0.00315 ± 0.0025 | 0.00597 ± 0.0022
15 | UCCUGCUACAGCUUGAAUAGUAUUUAGUUA | 0.22 ± 0.013 | 0.00812 ± 0.002 | 0.0179 ± 0.0045
16 | UCCUGGUAUAGCUUGCAUAGUAUUUAGUUA | 0.252 ± 0.022 | 0.011 ± 0.0024 | 0.0287 ± 0.0075
17 | UCCUGCAACAGCUUGCAUAGUAUAUAGUUA | 0.36 ± 0.038 | 0.00582 ± 0.0026 | 0.00844 ± 0.0024
18 | UCCUGGUACAGCUUGCAUAGUAAUUAGUUA | 0.317 ± 0.034 | 0.00595 ± 0.0029 | 0.00654 ± 0.0025
19 | UCCUGCUACAGCUUGCAUAGUAUUUAGUUUA | 0.308 ± 0.018 | 0.0118 ± 0.0032 | 0.0608 ± 0.016
20 | UCCUCCUACUGCUUGCUUAGUAUUUAGUUA | 0.234 ± 0.015 | 0.00718 ± 0.0021 | 0.0504 ± 0.015
21 | UCCUGGUACAGCUUGGAUAGUAUUUAGUUA | 0.206 ± 0.024 | 0.0152 ± 0.0038 | 0.0049 ± 0.0027
22 | UCCUGCUACAGCUUGGUAAGUAUUUAGUUA | 0.131 ± 0.019 | 0.00591 ± 0.0018 | 0.00341 ± 0.0025
23 | UCCUGGUACAGGAUGCAUAGUAUUUAGUUA | 0.215 ± 0.021 | 0.0111 ± 0.0037 | 0.00598 ± 0.003
24 | UCCUCCUACACCUUGCAAAGUAUUUAGUUA | 0.118 ± 0.015 | 0.00739 ± 0.0022 | 0.0172 ± 0.007
25 | UCCUGCUAGAGCUUGCAUAGUAUUUAGUUA | 0.198 ± 0.017 | 0.00605 ± 0.0021 | 0.00838 ± 0.0023
26 | UCCUGGAUGAGCUUGCAUAGUAUUUAAGUUA | 0.153 ± 0.025 | 0.00993 ± 0.0029 | 0.0082 ± 0.0031

Row | Sequence | pre-steady-state target cleavage rate [1, 3] | pre-steady-state target cleavage rate [1, 4] | pre-steady-state target cleavage rate [2]
27 | UCCUGGUACAGCUUGCAUAGUAUUUAGUA | 0.226 ± 0.031 | 0.00521 ± 0.003 | 0.00657 ± 0.0033
28 | UCCUGGUACAGGUUGGAUAGUAUUUAGUUA | 0.303 ± 0.043 | 0.00912 ± 0.0032 | 0.00482 ± 0.0022
29 | UCCUCCUACAGCUUGCAUAGUAUUUACGUUA | 0.265 ± 0.029 | 0.00757 ± 0.0026 | 0.00783 ± 0.0029
30 | UCCUGGAUCAGCUUGCAUAGUAUUUAUUUA | 0.0819 ± 0.017 | 0.00658 ± 0.0024 | 0.00293 ± 0.0028
31 | UCCUGGAUGUGCUUGCAUACUAUUUAGUUA | 0.0281 ± 0.0064 | 0.00431 ± 0.0022 | 0.0112 ± 0.0036
32 | UCCUCCAACAGCUUGCAUAGUAAUUAGUUA | 0.228 ± 0.018 | 0.0065 ± 0.0021 | 0.0103 ± 0.0047
33 | UCCUGGUACUAGCUUGCAUAGUAUUUAGUUA | 0.068 ± 0.021 | 0.00943 ± 0.003 | 0.00885 ± 0.0038
34 | UCCUGGAUGAGCUUGCUUAGUAUUUAGUAA | 0.155 ± 0.022 | 0.00595 ± 0.0027 | 0.00265 ± 0.0025
35 | UCCUGGAUGUCGUAGCAUAGUAUUUAGUUA | 0.0554 ± 0.011 | 0.00344 ± 0.0024 | 0.00385 ± 0.0025
36 | UCCUGGUAGAGCUUGCAUAGUAUUUAGUAA | 0.206 ± 0.013 | 0.0096 ± 0.0028 | 0.00742 ± 0.0038
37 | UCCUGCUUCAGCUUGCAUACUAUUUAGUUA | 0.0698 ± 0.01 | 0.00358 ± 0.002 | 0.00801 ± 0.0025
38 | UCCUGGAACAGCUUGCAUAGUAUUUGGUUA | 0.221 ± 0.026 | 0.00881 ± 0.0026 | 0.00496 ± 0.002
39 | UCCUGGAUGAGCGUGCAUAGUAUUUAGUUA | 0.186 ± 0.018 | 0.0113 ± 0.003 | 0.0239 ± 0.0062
40 | UCCUGGAUGAGCAUGCAUAGUAUAUAGUUA | 0.213 ± 0.022 | 0.00752 ± 0.0029 | 0.00333 ± 0.0032
41 | UCCUCCUUCAGCUUGCAUAGUAUUUAGAUA | 0.157 ± 0.022 | 0.00242 ± 0.0024 | 0.00476 ± 0.0027
42 | UCCUGGUACAGCUUGCAUAGUAUCUAGUUA | 0.156 ± 0.029 | 0.00431 ± 0.0025 | 0.004 ± 0.0021
43 | UCCUGGAAGAGCUUGCAUAGUAUUUUGUUA | 0.21 ± 0.037 | 0.00584 ± 0.0025 | 0.00497 ± 0.0026
44 | UCCUGGAACAGCUUGCAUAGUAGUUUAGUUA | 0.175 ± 0.013 | 0.00337 ± 0.0031 | 0.0047 ± 0.0024
45 | UCCUGGAACAGCAUGCAUAGUAAUUAGUUA | 0.225 ± 0.017 | 0.00873 ± 0.0024 | 0.0139 ± 0.0048
46 | UCCUCCUACAGCUUGCAUAGUAAAUAGUUA | 0.201 ± 0.022 | 0.00285 ± 0.0028 | 0.00735 ± 0.0032
47 | UCCUGCAACAGCUUGCAUACUAUUUAGUUA | 0.083 ± 0.011 | 0.00386 ± 0.002 | 0.0112 ± 0.0029
48 | UCCUGGAACAGCUUGCAUAGUAUUUAGUGUA | 0.231 ± 0.018 | 0.00523 ± 0.0026 | 0.00557 ± 0.0021
49 | UCCUGGAACAGCUUGCAUAGUAUGUUAGUUA | 0.243 ± 0.046 | 0.0048 ± 0.0027 | 0.00812 ± 0.0028
50 | UCCUGCUACAGCUUGCGUAGUAUUUAGUUA | 0.206 ± 0.014 | 0.00688 ± 0.0029 | 0.0375 ± 0.011
51 | UCCUGGAUCAGCUUGCAUUGUAUUUAGUUA | 0.179 ± 0.013 | 0.00955 ± 0.0024 | 0.0179 ± 0.0038
